The record followed here is article PMC5700166.

This experiment addresses T1, GST-Co-NF-kB (Capsaspora owczarzaki, UniProt F1ARL5 200-546).
T1 sequence: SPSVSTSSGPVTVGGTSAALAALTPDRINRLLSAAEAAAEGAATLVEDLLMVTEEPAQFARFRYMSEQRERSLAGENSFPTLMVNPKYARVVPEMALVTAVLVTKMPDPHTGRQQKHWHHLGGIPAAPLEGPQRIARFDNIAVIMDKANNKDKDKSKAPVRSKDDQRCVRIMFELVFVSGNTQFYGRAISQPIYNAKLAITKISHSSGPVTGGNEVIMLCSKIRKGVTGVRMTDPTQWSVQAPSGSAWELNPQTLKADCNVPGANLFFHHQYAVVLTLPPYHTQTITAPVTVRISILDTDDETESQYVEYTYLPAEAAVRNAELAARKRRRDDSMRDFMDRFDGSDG
Kind of experiment: protein-binding microarray (PBM); PBM: ~300 nM protein, 6 mM HEPES pH 7.8, 80 mM KCl, 0.5 mM EDTA, 0.5 mM EGTA, 6% glycerol, 35 ng/ul poly-dIdC, 1% milk, 1 h, room temperature; Ap Aiptasia and Nv Nematostella (sea anemones) / Co Capsaspora / Aq Amphimedon (sponge) / Dm Drosophila / Hu human; RHD is the Rel homology domain; high values mean tight binding. As to conditions: dsDNA, one strand shown.
Sequence “CCGATTAACATCAAGGGGGTAAATGATGTTAATCGGGTCTTGATTCGCTTGACGCTGCTG” had a binding signal of 6.69 z-score.

“CCGATTAACATCAGGGAAAACGATGATGTTAATCGGGTCTTGATTCGCTTGACGCTGCTG” showed a binding signal of 3.39 z-score. On to “CCGATTAACATCAATCTACCCCCTGATGTTAATCGGGTCTTGATTCGCTTGACGCTGCTG”, for which the binding signal was found to be 7.41 z-score. As to “CCGATTAACATCAATATAGTCCCTGATGTTAATCGGGTCTTGATTCGCTTGACGCTGCTG”, the binding signal was 1.15 z-score. As for “CCGATTAACATCACTAAATTCCCTGATGTTAATCGGGTCTTGATTCGCTTGACGCTGCTG”, the binding signal came out at 4.15 z-score.

“CCGATTAACATCAATTCCCAAGGTGATGTTAATCGGGTCTTGATTCGCTTGACGCTGCTG” registered a binding signal of 2.02 z-score. Then “CCGATTAACATCAGGGAAAACCATGATGTTAATCGGGTCTTGATTCGCTTGACGCTGCTG”, with 4.31 z-score; and “CCGATTAACATCAAGCAATTCCCTGATGTTAATCGGGTCTTGATTCGCTTGACGCTGCTG”, with 2.25 z-score; and “CCGATTAACATCAGGGGATCTACTGATGTTAATCGGGTCTTGATTCGCTTGACGCTGCTG”, with 1.96 z-score. Then “CCGATTAACATCAGGGAGCCCCCTGATGTTAATCGGGTCTTGATTCGCTTGACGCTGCTG”, with 2.5 z-score. Then “CCGATTAACATCAAAAAAACCCATGATGTTAATCGGGTCTTGATTCGCTTGACGCTGCTG”, with 1.87 z-score; and “CCGATTAACATCAGGGAAAGAACTGATGTTAATCGGGTCTTGATTCGCTTGACGCTGCTG”, with 2.55 z-score. As for “CCGATTAACATCAGGGATTTTCATGATGTTAATCGGGTCTTGATTCGCTTGACGCTGCTG”, the binding signal was determined as 1.61 z-score. Then “CCGATTAACATCACTTTACCCCCTGATGTTAATCGGGTCTTGATTCGCTTGACGCTGCTG”, with 6.83 z-score; and “CCGATTAACATCAAGGGGGAGGGTGATGTTAATCGGGTCTTGATTCGCTTGACGCTGCTG”, with 4.4 z-score. Regarding “CCGATTAACATCAGGGAATCCACTGATGTTAATCGGGTCTTGATTCGCTTGACGCTGCTG”, the binding signal turned out to be 2.25 z-score. “CCGATTAACATCAACATGGGAATTGATGTTAATCGGGTCTTGATTCGCTTGACGCTGCTG” returned a binding signal of 1.5 z-score. In the case of “CCGATTAACATCAAGGGGGGTGGTGATGTTAATCGGGTCTTGATTCGCTTGACGCTGCTG”, the binding signal was 3.06 z-score.

“CCGATTAACATCATGGAGGGAGGTGATGTTAATCGGGTCTTGATTCGCTTGACGCTGCTG” yielded a binding signal of 1.14 z-score.

“CCGATTAACATCAGGGGGTCTACTGATGTTAATCGGGTCTTGATTCGCTTGACGCTGCTG” registered a binding signal of 1.58 z-score. Sequence “CCGATTAACATCAGGCGATTCCCTGATGTTAATCGGGTCTTGATTCGCTTGACGCTGCTG” yielded a binding signal of 1.44 z-score. Then “CCGATTAACATCACATTCTCCCCTGATGTTAATCGGGTCTTGATTCGCTTGACGCTGCTG”, with 6.71 z-score; and “CCGATTAACATCAGGGGGGGTGATGATGTTAATCGGGTCTTGATTCGCTTGACGCTGCTG”, with 4.48 z-score; and “CCGATTAACATCAAGTATTCCCATGATGTTAATCGGGTCTTGATTCGCTTGACGCTGCTG”, with 3.57 z-score. The sequence “CCGATTAACATCAGGGAAATATATGATGTTAATCGGGTCTTGATTCGCTTGACGCTGCTG” came in with a binding signal of 5.34 z-score. Then “CCGATTAACATCAAAAATCACCCTGATGTTAATCGGGTCTTGATTCGCTTGACGCTGCTG”, with 2.5 z-score; and “CCGATTAACATCACCCAACCCCCTGATGTTAATCGGGTCTTGATTCGCTTGACGCTGCTG”, with 2.21 z-score. Then “CCGATTAACATCACGAAAATCCCTGATGTTAATCGGGTCTTGATTCGCTTGACGCTGCTG”, with 1.55 z-score; and “CCGATTAACATCACCTTCCCCCCTGATGTTAATCGGGTCTTGATTCGCTTGACGCTGCTG”, with 7.1 z-score; and “CCGATTAACATCAGGGATTTCTATGATGTTAATCGGGTCTTGATTCGCTTGACGCTGCTG”, with 1.22 z-score. Then “CCGATTAACATCACAGGGAAAAATGATGTTAATCGGGTCTTGATTCGCTTGACGCTGCTG”, with 5.03 z-score; and “CCGATTAACATCAGGGTAAAACCTGATGTTAATCGGGTCTTGATTCGCTTGACGCTGCTG”, with 1.9 z-score. “CCGATTAACATCAACATGGGAAATGATGTTAATCGGGTCTTGATTCGCTTGACGCTGCTG” gave a binding signal of 1.82 z-score. Then “CCGATTAACATCAGGAATACCCCTGATGTTAATCGGGTCTTGATTCGCTTGACGCTGCTG”, with 4.14 z-score; and “CCGATTAACATCAGGGGTTACACTGATGTTAATCGGGTCTTGATTCGCTTGACGCTGCTG”, with 2.66 z-score; and “CCGATTAACATCAGGGAATATTATGATGTTAATCGGGTCTTGATTCGCTTGACGCTGCTG”, with 3.81 z-score. On to “CCGATTAACATCAGGGGGTGTACTGATGTTAATCGGGTCTTGATTCGCTTGACGCTGCTG”, for which the binding signal is 2.61 z-score.
